Measurements as given in the supplement of paper PMC12669032.
A number with no mark means an inactive call.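 Rule for the calls: active = AUC reduced over 20% with Padj below 0.05 in at least 2 of 3 replicates; inactive = otherwise.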

What was measured:
Assay in all cases: growth AUC relative to DMSO control (median of replicates) (fraction); higher = more growth (less inhibition), active = hit call of the paper
Settings in all cases: 20 µM; 24 h
Akkermansia muciniphila = test system: Akkermansia muciniphila
Method in brief: (§1)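 Gut bacterial monocultures were grown anaerobically at 37 °C in mGAM, starting at OD600 0.05, with 20 µM compound (1% DMSO) in round-bottom 96-well plates under pierced gas-permeable seals. OD600 was read hourly for 24 h. Area under the growth curve (minimum OD set to 0) was normalised to the plate median of DMSO controls, or to row and column medians on the industrial chemical plate. The value is the median of three biological replicates grown on separate days.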

Bacteroides caccae = test system: Bacteroides caccae
Method in brief: as §1

Bacteroides clarus = test system: Bacteroides clarus
Method in brief: as §1

Bacteroides dorei = test system: Bacteroides dorei
Method in brief: as §1

Bacteroides stercoris = test system: Bacteroides stercoris
Method in brief: as §1

[1] = test system: Bacteroides thetaiotaomicron
Method in brief: as §1

Bacteroides uniformis = test system: Bacteroides uniformis
Method in brief: as §1

[2] = test system: Bifidobacterium longum subsp. longum
Method in brief: as §1

Clostridium difficile = test system: Clostridium difficile
Method in brief: as §1

Collinsella aerofaciens = test system: Collinsella aerofaciens
Method in brief: as §1

Structure (SMILES) | growth AUC (Akkermansia muciniphila) | growth AUC (Bacteroides caccae) | growth AUC (Bacteroides clarus) | growth AUC (Bacteroides dorei) | growth AUC (Bacteroides stercoris) | growth AUC [1] | growth AUC (Bacteroides uniformis) | growth AUC [2] | growth AUC (Clostridium difficile) | growth AUC (Collinsella aerofaciens)
O=c1oc2ccccc2c(O)c1C1CC(c2ccc(OCc3ccc(C(F)(F)F)cc3)cc2)Cc2ccccc21 (mixture of isomers) | 0.908 | 0.919 | 0.548 (active) | 1.02 | 0.176 (active) | 0.97 | 0.989 | 0.525 (active) | 0.0158 (active) | 0.788 (active)
C[C@@H](Oc1ccc(Oc2nc3ccc(Cl)cc3o2)cc1)C(=O)O | 1.03 | 1 | 1.01 | 0.924 | 1.09 | 1.01 | 0.929 | 1.16 | 0.905 | 0.961
CCOP(=S)(OCC)Oc1ccc([N+](=O)[O-])cc1 | 1.09 | 0.963 | 1 | 1.02 | 1.05 | 0.972 | 0.959 | 1.03 | 1 | 1.03
CCOP(=O)(OCC)O/C(=C\Cl)c1ccc(Cl)cc1Cl | 0.854 | 0.982 | 0.952 | 0.983 | 0.956 | 0.962 | 0.942 | 0.873 | 1 | 1
N#Cc1sc2c(=O)c3ccccc3c(=O)c=2sc1C#N | 0.95 | 0.982 | 0.948 | 0.979 | 0.783 | 0.974 | 0.882 | 0.84 | 0.968 | 1.09
[Cl][Sn]([c]1ccccc1)([c]1ccccc1)[c]1ccccc1 | 0.915 | 0.0272 (active) | 0.272 (active) | 0.0162 (active) | 0.0164 (active) | 0.00729 (active) | 0.0126 (active) | 0.303 (active) | 0.849 | 0.152 (active)
c1ccc2c(c1)ccc1c3ccccc3sc21 | 1.03 | 0.999 | 0.987 | 0.969 | 1 | 0.998 | 0.972 | 1.25 | 1.02 | 0.99
O=C(Nc1ccccc1)Nc1cnns1 | 0.941 | 0.868 | 0.921 | 0.918 | 1.04 | 0.941 | 1.01 | 1.03 | 0.936 | 0.969
Fc1ccc(C2(Cn3cncn3)OC2c2ccccc2Cl)cc1 (stereo not given) | 0.955 | 1.01 | 0.93 | 0.956 | 1.02 | 0.941 | 0.953 | 0.935 | 0.995 | 0.99
COc1nn(CSP(=S)(OC)OC)c(=O)s1 | 1.01 | 1.01 | 1.02 | 0.992 | 1.04 | 1.04 | 1.02 | 1.02 | 0.996 | 1.03
CS(=O)(=O)c1ccc(C(=O)C2C(=O)CCCC2=O)c(Cl)c1COCC(F)(F)F | 1.07 | 1.02 | 0.988 | 0.999 | 1.02 | 0.989 | 0.989 | 1.01 | 0.979 | 1.03
Cc1nc(N(C)C=O)nc(OC(=O)N(C)C)c1C | 1.01 | 0.986 | 0.998 | 0.985 | 0.955 | 0.977 | 0.971 | 1 | 0.963 | 0.992
CC(C)(C)C(O)/C(=C/c1ccc(Cl)cc1Cl)n1cncn1 (mixture of isomers) | 1 | 0.869 | 0.947 | 0.854 | 1.32 | 0.88 | 0.874 | 1.02 | 0.964 | 1.03
Cc1ccc(N(SC(F)(Cl)Cl)S(=O)(=O)N(C)C)cc1 | 0.918 | 1 | 1 | 1.04 | 1.02 | 1.02 | 1.03 | 1.03 | 0.991 | 0.989
CCS(=O)(=O)Cc1ccccc1OC(=O)NC | 1.05 | 0.949 | 1 | 0.994 | 1.1 | 0.971 | 0.995 | 1.01 | 0.977 | 1.05
Clc1ccc(Cl)c(Cl)c1Cl | 0.865 | 0.985 | 0.958 | 1.02 | 1.04 | 0.992 | 0.996 | 0.99 | 1 | 0.982
CS(=O)(=O)NC(=O)c1cc(Oc2ccc(C(F)(F)F)cc2Cl)ccc1[N+](=O)[O-] | 1.03 | 1.01 | 0.955 | 0.972 | 0.875 | 0.993 | 0.992 | 1.04 | 0.94 | 0.951
CN=C=S | 0.945 | 1.01 | 0.977 | 0.988 | 1.07 | 1 | 1 | 1.05 | 1.01 | 1.02
COP(=O)(OC)OC(Br)C(Cl)(Cl)Br (stereo not given) | 0.978 | 0.987 | 0.977 | 0.986 | 0.984 | 0.953 | 0.962 | 0.99 | 0.987 | 1.03
CC(C)(C)C(=O)C(Oc1ccc(Cl)cc1)n1cncn1 (stereo not given) | 1.04 | 0.993 | 1 | 1.01 | 1.1 | 0.999 | 0.978 | 1.02 | 1.03 | 1.01
Clc1cccc(C(Cl)(Cl)Cl)n1 | 1.16 | 1.01 | 1.01 | 0.948 | 1.03 | 1.02 | 0.961 | 1.06 | 1.01 | 0.974
CC1(C)OC(c2ccco2)CN1C(=O)C(Cl)Cl (stereo not given) | 0.918 | 1 | 0.942 | 1 | 1.03 | 0.992 | 1.02 | 1.03 | 0.956 | 1.02
CC(C)=CC1C(C(=O)OC(C#N)c2cccc(Oc3ccccc3)c2)C1(C)C (mixture of isomers) | 0.826 | 0.964 | 0.994 | 0.989 | 1.11 | 1.01 | 1.06 | 0.914 | 1 | 0.935
O=S1(=O)OCC2C(CO1)C1(Cl)C(Cl)=C(Cl)C2(Cl)C1(Cl)Cl (stereo not given) | 1.39 | 0.997 | 0.945 | 0.962 | 0.765 | 0.984 | 0.914 | 1.11 | 1 | 0.993
CNC(=O)O/N=C/C(C)(C)SC | 0.909 | 1.03 | 0.993 | 1.03 | 0.943 | 0.987 | 1.01 | 0.957 | 0.979 | 1.04
Cc1cc(Cl)ccc1O | 1.04 | 1.02 | 1.03 | 1.01 | 1.09 | 1.03 | 1 | 0.911 | 1 | 1.01
CCNc1nc(NCC)nc(SC)n1 | 1.14 | 0.946 | 1.02 | 0.994 | 1.26 | 0.955 | 1 | 1.08 | 0.981 | 0.996
CCCCOC(=O)N(C)SN(C)C(=O)Oc1cccc2c1OC(C)(C)C2 | 1.03 | 1.02 | 0.969 | 1.01 | 1.08 | 1.04 | 1 | 1.11 | 0.992 | 1.01
O=[N+]([O-])c1ccccc1 | 1.11 | 1.01 | 1.02 | 0.97 | 1.13 | 1.03 | 1 | 1.06 | 1.01 | 0.951
